# Reference: the supplement of paper PMC11732987, “Enantioselective OTUD7B fragment discovery through chemoproteomics screening and high-throughput optimisation” (Communications Chemistry, 2025)
# A number with no mark means an inactive call.
# Assays:
# Assay in all cases: log2 ratio of Biotin-Ahx-Ub-VS probe labelling (fragment/DMSO); higher = less target engagement (more negative = stronger competition), active = hit call of the paper (q ≤ 0.05, log2 ratio ≤ -1)
# Conditions in all cases: compound concentration: 200 uM; treatment time: 3 h
# USP19 = target: T1, USP19 (UniProt O94966)
# T1 sequence (whole entry): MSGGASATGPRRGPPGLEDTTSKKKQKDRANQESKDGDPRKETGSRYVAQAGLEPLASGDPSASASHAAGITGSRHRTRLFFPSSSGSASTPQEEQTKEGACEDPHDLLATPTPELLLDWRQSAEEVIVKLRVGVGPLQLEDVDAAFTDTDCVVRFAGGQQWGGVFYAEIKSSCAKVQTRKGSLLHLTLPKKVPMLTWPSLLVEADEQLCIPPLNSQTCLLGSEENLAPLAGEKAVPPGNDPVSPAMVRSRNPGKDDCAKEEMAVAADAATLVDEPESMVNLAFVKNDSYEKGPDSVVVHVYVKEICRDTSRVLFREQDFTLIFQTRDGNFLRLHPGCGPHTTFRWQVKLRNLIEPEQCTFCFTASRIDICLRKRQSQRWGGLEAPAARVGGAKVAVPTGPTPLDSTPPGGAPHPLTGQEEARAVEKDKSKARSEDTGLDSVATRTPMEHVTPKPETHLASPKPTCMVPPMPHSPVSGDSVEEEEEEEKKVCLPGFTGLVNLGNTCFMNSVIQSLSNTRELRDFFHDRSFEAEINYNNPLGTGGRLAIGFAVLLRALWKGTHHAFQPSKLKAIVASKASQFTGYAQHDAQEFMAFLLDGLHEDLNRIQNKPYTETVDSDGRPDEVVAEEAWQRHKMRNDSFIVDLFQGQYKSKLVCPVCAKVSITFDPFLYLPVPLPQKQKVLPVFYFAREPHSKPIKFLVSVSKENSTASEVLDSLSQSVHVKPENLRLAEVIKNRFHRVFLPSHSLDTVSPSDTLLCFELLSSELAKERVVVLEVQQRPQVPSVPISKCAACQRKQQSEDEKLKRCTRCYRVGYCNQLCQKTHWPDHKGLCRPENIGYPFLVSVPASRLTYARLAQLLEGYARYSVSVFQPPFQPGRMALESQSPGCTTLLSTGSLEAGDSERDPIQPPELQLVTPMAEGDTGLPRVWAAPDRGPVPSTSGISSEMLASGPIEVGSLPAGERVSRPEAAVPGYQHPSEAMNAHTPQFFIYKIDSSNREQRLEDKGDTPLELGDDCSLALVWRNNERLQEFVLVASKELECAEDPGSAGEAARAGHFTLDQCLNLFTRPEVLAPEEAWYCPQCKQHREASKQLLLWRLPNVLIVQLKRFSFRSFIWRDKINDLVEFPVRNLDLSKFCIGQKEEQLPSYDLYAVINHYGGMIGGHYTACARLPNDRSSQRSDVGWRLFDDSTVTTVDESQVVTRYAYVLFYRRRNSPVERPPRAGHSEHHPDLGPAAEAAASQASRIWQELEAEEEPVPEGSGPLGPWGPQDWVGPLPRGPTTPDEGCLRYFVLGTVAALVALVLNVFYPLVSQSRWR
# In short: (§1)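 HEK293T lysate (495 µg per sample, in Tris/CHAPS/IGEPAL buffer with protease inhibitors) was treated in triplicate with fragment at 200 µM or with DMSO for 3 h. It was then treated with Biotin-Ahx-Ub-VS (0.5 µM final) for 1 h. Labelled DUBs were NeutrAvidin-enriched, digested with LysC and trypsin, and run by diaPASEF LC-MS/MS. Spectronaut label-free quantities were global-median-normalised. Values are average log2 ratios fragment/DMSO by unpaired t-test, using proteins with ≥2 unique peptides.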
# USP22 = target: T2, USP22 (UniProt Q9UPT9)
# T2 sequence (whole entry): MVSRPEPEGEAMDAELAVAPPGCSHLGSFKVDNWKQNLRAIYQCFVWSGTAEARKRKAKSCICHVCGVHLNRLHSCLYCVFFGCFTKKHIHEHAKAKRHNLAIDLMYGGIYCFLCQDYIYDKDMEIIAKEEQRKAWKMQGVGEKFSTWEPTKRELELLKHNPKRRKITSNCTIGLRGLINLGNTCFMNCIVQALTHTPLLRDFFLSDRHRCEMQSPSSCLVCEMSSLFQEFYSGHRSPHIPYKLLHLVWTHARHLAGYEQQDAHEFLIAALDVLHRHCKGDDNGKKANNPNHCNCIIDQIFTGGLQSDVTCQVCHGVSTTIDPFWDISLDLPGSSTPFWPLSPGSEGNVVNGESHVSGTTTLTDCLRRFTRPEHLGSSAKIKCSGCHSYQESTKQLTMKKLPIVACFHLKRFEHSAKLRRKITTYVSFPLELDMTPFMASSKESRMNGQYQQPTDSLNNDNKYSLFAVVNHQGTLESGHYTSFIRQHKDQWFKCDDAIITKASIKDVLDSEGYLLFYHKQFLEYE
# In short: as §1
# USP24 = USP24 (UniProt Q9UPU5)
# In short: as §1
# USP25 = target: T3, USP25 (UniProt Q9UHP3)
# T3 sequence (whole entry): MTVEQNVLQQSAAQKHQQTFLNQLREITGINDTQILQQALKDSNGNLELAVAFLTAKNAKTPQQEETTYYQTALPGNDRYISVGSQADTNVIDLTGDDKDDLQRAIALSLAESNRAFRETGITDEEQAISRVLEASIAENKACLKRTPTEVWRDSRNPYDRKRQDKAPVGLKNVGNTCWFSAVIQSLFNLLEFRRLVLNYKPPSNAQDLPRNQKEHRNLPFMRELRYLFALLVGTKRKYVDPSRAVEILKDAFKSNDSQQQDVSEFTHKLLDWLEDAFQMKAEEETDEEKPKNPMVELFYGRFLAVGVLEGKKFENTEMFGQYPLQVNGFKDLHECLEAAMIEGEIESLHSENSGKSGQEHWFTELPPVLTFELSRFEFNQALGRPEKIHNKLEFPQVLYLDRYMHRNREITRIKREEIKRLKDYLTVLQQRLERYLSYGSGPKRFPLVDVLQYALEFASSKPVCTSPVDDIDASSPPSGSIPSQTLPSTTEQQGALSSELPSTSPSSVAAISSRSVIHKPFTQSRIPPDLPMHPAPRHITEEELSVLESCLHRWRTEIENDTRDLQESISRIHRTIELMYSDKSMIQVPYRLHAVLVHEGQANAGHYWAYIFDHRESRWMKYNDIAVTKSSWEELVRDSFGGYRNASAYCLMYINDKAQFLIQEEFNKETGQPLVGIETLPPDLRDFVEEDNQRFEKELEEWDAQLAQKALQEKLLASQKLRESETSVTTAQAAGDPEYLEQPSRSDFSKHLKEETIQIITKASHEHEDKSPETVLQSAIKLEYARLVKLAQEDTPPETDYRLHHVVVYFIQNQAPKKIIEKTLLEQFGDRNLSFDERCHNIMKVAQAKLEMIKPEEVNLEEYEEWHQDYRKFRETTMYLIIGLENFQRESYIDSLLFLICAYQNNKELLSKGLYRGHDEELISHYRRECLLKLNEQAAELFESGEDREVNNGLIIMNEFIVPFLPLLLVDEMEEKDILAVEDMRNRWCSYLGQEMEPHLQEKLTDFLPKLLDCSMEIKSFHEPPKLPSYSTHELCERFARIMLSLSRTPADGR
# In short: as §1
# USP28 = target: T4, USP28 (UniProt Q96RU2)
# T4 sequence (whole entry): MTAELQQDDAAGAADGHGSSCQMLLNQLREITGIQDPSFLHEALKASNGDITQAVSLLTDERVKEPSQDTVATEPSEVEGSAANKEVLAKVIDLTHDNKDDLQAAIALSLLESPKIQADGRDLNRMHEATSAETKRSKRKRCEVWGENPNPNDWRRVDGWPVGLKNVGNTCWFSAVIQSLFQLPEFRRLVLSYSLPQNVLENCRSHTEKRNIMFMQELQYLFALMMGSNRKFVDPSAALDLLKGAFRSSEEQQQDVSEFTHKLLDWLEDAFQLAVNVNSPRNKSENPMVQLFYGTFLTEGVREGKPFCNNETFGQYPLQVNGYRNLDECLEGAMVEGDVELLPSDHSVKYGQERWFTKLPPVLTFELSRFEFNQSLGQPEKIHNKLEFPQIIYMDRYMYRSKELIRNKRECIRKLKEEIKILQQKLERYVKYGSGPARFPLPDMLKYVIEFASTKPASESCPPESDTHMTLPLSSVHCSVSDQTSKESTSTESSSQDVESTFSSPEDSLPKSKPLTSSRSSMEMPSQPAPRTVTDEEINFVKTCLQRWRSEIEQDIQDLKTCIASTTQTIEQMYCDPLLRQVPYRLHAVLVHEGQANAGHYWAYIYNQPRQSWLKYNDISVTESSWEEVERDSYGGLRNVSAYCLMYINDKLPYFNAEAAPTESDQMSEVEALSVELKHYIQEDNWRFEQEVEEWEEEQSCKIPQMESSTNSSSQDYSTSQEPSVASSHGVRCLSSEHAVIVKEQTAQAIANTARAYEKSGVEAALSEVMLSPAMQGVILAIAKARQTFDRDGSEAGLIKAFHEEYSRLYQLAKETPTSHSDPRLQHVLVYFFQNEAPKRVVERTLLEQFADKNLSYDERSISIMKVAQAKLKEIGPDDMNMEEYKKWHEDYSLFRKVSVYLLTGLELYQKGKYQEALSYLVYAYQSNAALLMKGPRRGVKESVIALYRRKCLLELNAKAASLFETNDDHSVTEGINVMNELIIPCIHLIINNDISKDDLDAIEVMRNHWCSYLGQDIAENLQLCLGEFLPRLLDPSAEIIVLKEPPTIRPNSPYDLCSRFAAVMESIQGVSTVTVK
# In short: as §1
# USP24, sequence (Q9UPU5 whole entry): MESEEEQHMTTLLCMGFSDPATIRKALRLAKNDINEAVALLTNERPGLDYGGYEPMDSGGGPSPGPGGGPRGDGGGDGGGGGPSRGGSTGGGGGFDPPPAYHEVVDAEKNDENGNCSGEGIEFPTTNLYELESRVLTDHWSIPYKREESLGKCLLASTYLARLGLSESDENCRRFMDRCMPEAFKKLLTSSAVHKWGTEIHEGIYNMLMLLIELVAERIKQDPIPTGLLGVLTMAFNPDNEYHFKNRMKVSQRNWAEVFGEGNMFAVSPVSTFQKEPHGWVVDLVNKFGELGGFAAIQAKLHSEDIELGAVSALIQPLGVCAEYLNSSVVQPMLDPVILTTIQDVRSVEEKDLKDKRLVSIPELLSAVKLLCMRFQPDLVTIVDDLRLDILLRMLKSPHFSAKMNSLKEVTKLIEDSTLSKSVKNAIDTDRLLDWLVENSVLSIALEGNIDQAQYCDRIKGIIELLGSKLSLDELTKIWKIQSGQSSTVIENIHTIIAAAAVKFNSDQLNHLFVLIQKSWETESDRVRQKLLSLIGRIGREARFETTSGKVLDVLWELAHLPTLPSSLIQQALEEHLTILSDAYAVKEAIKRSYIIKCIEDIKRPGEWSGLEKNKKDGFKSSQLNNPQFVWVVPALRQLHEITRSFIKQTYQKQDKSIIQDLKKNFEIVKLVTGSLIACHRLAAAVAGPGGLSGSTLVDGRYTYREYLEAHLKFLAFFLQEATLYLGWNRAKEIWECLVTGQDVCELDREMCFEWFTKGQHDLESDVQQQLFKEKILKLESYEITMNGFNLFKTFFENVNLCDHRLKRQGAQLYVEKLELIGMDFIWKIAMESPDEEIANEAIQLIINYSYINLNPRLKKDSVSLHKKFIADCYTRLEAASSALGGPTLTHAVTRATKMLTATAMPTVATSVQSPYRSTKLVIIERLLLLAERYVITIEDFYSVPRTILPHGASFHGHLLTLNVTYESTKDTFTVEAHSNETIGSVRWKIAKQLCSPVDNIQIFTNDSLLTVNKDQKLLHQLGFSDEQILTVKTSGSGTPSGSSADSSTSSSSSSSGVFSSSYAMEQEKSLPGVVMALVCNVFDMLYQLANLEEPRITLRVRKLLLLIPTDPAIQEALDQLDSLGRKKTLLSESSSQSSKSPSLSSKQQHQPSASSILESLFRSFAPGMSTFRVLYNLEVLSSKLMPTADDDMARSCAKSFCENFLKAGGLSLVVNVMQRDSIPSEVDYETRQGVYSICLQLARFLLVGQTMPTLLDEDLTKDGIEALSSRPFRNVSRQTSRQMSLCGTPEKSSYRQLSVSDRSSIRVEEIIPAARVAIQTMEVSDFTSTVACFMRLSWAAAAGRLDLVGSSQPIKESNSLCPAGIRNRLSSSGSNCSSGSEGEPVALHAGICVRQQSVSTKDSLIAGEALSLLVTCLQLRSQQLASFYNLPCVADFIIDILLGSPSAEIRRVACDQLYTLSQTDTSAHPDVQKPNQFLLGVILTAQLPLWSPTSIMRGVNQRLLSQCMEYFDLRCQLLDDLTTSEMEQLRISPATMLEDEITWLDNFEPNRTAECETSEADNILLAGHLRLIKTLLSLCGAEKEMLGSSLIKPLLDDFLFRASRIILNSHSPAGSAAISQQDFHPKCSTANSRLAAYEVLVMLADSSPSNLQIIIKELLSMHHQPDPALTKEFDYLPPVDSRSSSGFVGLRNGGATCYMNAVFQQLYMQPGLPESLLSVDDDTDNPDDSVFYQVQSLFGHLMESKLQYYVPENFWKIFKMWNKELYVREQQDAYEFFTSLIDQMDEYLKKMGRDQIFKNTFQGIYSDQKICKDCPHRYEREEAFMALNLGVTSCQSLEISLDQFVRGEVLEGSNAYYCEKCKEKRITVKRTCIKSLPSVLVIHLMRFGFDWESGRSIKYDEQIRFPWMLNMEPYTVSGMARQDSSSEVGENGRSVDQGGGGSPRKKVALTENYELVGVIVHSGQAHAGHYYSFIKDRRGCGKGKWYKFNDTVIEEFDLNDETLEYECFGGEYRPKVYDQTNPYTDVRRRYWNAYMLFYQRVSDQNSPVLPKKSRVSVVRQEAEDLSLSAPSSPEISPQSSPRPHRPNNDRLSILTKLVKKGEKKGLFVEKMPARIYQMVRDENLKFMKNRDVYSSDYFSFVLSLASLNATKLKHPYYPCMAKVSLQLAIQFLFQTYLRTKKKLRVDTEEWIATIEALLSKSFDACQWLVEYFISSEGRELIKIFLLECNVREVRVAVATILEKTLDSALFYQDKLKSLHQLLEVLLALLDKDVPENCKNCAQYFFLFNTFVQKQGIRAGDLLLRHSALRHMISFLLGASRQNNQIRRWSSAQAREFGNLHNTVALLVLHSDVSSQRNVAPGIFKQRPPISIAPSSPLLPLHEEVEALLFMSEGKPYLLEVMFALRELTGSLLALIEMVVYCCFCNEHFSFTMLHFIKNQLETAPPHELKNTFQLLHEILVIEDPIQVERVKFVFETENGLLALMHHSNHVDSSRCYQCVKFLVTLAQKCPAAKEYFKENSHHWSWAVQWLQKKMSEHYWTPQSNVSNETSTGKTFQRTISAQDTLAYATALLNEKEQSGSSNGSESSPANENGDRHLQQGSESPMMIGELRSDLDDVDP
structure (smiles),measurement,setting,value
O=C(CCl)N1CCN(c2nc3ccccc3o2)CC1,log2 ratio of Biotin-Ahx-Ub-VS probe labelling,USP19,-0.702
same,log2 ratio of Biotin-Ahx-Ub-VS probe labelling,USP22,0.146
same,log2 ratio of Biotin-Ahx-Ub-VS probe labelling,USP24,-1.3 (active)
same,log2 ratio of Biotin-Ahx-Ub-VS probe labelling,USP25,-0.53
same,log2 ratio of Biotin-Ahx-Ub-VS probe labelling,USP28,-0.6
